Test results as given in PubChem BioAssay (NCATS).
Values joined by “and” are separate entries in the source; they are usually repeats but may differ in a detail not shown here. Equal values may be shown once. Records with an inconclusive call do not appear. Active and inactive are the calls of the source. Unless noted, calls follow the shape of the dose curve; as a rule, active = well fitted curve in either direction with a large enough effect (not every such curve was filed as active); inconclusive = small, poorly fitted or top-dose-only effect, or another doubt; inactive = flat fitted curve, though single readings scatter.

Assays:
[1] = AP1 Signaling Pathway (AID 357); details: ME-180 AP-1-bla reporter, EGF-induced, beta-lactamase ratio, 5 h;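 also: ME-180 reporter cells stimulated with EGF at its EC50 level; % is scaled to controls: 0 for no effect and ±100 for the full control effect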
Procedure, shortened: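 In this screen, ME-180 cells in Opti-MEM with 0.5% dialyzed FBS received EC50 EGF and compound titrations for 5 h. AP-1 reporter beta-lactamase was detected via CCF4 ratio, giving AC50 for positive and negative modulators.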

[2] = target: Cytochrome P450 1A2 (Homo sapiens) (UniProt P05177); test: p450-cyp1a2 (AID 410; calls by dose curve; also: potency is read from the fitted curve at half-maximal effect;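 as to activity change, negative = inhibition: -100% = full effect of reference inhibitor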); details: recombinant CYP1A2, luciferin-ME demethylation, luminescence; series mostly up to 25.6 µM
Chain of Cytochrome P450 1A2 (Homo sapiens) (P05177 whole entry, looked up): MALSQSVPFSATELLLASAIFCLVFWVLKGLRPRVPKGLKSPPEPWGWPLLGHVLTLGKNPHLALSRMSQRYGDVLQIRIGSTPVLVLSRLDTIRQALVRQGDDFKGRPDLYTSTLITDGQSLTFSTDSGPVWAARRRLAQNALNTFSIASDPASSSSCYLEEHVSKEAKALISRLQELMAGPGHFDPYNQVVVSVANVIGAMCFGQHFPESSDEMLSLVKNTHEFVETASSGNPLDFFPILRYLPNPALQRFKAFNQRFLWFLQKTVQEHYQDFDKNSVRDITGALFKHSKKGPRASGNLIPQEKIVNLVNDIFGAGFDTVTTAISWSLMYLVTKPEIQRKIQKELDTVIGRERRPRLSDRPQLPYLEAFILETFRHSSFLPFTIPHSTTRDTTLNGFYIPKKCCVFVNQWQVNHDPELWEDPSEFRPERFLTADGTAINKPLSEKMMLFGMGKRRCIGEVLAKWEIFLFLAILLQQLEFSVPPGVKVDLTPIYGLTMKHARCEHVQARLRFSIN
Procedure, shortened: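 20nM CYP1A2 with 100uM Luciferin-ME (at Km) in 100mM KPO4; compound preincubated 10 min, NADPH regeneration added, 60 min at room temperature. Luciferin quantified by luminescence after detection reagent; normalized to 57 uM furafylline.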

[3] = Stat Signaling Pathway (AID 446); details: ME-180 SIE beta-lactamase reporter, IL-6 stimulated, 5 h; at 17.2 µM (top of the series);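 also: ME-180 cervical cancer cells given 40 pM IL-6 alongside compound; SIE-controlled beta-lactamase reporter measured as 460/530 nm FRET emission ratio; % is scaled to controls: 0 for no effect and ±100 for the full control effect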
Procedure, shortened: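 Screening format detects activators and inhibitors alike: ME-180 SIE-bla cells stimulated at 40 pM IL-6 for 5 hrs with compound, then dual-emission beta-lactamase read at 405 nm excitation.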

[4] = target: Glucocorticoid receptor (Homo sapiens) (UniProt P04150); test: GR-GFP Redistribution (AID 450;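 active = compounds whose dose series gives a full or clear partial fitted curve of increased nuclear translocation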; also: potency is read from the fitted curve at half-maximal effect); details: U2OS GR-GFP nuclear translocation, laser cytometry, 2 h
Chain of Glucocorticoid receptor (Homo sapiens) (P04150 whole entry, looked up, the tested form may be a part): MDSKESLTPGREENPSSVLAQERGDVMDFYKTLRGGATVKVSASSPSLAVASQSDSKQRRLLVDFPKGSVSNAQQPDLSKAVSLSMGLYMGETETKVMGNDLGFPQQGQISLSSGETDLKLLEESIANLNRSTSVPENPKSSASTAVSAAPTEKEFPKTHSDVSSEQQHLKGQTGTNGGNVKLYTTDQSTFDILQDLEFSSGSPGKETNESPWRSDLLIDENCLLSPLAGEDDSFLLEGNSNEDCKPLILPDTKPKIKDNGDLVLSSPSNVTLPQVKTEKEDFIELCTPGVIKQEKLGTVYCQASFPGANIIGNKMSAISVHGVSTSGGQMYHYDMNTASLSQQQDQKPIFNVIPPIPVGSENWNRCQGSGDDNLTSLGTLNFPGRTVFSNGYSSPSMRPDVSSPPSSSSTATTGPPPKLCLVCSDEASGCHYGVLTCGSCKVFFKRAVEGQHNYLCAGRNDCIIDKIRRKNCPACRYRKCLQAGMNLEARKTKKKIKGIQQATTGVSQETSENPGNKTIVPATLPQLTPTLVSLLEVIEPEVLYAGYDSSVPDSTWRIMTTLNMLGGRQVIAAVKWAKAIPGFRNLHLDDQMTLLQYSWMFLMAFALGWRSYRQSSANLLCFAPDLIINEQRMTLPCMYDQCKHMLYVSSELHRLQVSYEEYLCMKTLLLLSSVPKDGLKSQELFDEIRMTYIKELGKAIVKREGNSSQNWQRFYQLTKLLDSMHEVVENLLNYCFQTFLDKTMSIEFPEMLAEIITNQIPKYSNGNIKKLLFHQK

[5] = target: Glucocorticoid receptor (Homo sapiens) (UniProt P04150); test: GR-EFC Redistribution (AID 451; calls by dose curve; also: potency is read from the fitted curve at half-maximal effect); details: CHO-K1 GR-EFC translocation, beta-gal luminescence, 2 h
Procedure, shortened: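 CHO-K1 cells stably expressing nuclear-localized β-gal enzyme acceptor and GR fused C-terminally to the enzyme donor fragment; ligand-driven nuclear translocation restores β-gal by complementation. Compounds titrated up to 46 uM final, 2 h at 37 °C; luminescence read.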

[6] = target: Mitogen-activated protein kinase 10 (Mus musculus) (UniProt Q61831); test: JNK3 AlphaScreen Assay (AID 530); details: JNK3 lysate, c-Jun phosphorylation; series mostly up to 25.6 µM;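 also: kinase came from lysate of stimulated human HepG2 cells; signal reports phosphorylation of biotinylated GST-cJun 1-79 at Ser73 with 10 µM ATP; % is scaled to controls: 0 for no effect and ±100 for the full control effect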
Procedure, shortened: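 Inhibitors reduce antibody binding to phosphorylated biotin-cJun, lowering AlphaScreen luminescence. Lysates from HepG2 cells pre-activated by IL-1beta plus TNF-alpha supplied JNK3; compounds were titrated.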

[7] = NFAT Signaling Pathway (AID 444); details: Jurkat NFAT-bla M1, carbachol, beta-lactamase ratio, 5 h; at 17.2 µM (top of the series);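 also: carbachol stimulus at about its EC50 of 1 µM final; % is scaled to controls: 0 for no effect and ±100 for the full control effect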
Procedure, shortened: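 Jurkat cells carrying an NFAT-driven β-lactamase reporter and co-transfected muscarinic M1 receptor were treated with compound plus carbachol (1 uM final, an EC50 level) for 5 h at 37 °C. CCF4 loading followed for 1 h at RT; 460/530 nm ratio gave %activity.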

[8] = Cell Viability - BJ (AID 421; calls by dose curve;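 also: potency is read from the fitted curve at half-maximal effect; cells exposed to compound for 40 hours at 37 °C before readout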); details: BJ fibroblast viability, qHTS
Procedure, shortened: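 Cytotoxicity in human BJ foreskin fibroblasts is scored as loss of cellular ATP after a 40-hour exposure, measured by luciferase luminescence. Controls are DMSO and 100 uM tamoxifen.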

[9] = Cell Viability - Jurkat (AID 426;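 active = dose-dependent loss of cell ATP signal giving a full or clear fitted curve, ranked by lower potency value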; also: potency is read from the fitted curve at half-maximal effect); details: qHTS
Procedure, shortened: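 Jurkat (Clone E6-1) cells, 5000/well in complete medium, exposed to compounds for 40 hr at 37C; intracellular ATP measured by CellTiter-Glo luminescence after 20 min at room temperature. AC50 from Hill fits.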

[10] = Cell Viability - Hek293 (AID 427;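 active = compounds whose dose-response curve shows a full or clear partial loss of cell viability, called from curve shape rather than a numeric limit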;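 also: potency is read from the fitted curve at half-maximal effect; cells exposed to compound for 40 hours at 37 °C before reading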); details: qHTS
Procedure, shortened: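 qHTS, human embryonic kidney (adenovirus-transformed) cells; 40 hr cpd, 37 °C; CellTiter-Glo ATP luminescence. Norm: DMSO = 0, 100 uM tamoxifen = 100% inhibition. Hill-fit AC50.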

[11] = Cell Viability - HepG2 (AID 433; calls by dose curve;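 also: potency is read from the fitted curve at half-maximal effect; potency for ATP loss meaning cytotoxicity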); details: qHTS
Procedure, shortened: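 Cytotoxicity read as ATP loss (CellTiter-Glo luminescence) after 40 hr compound exposure of HepG2, 1500 cells/well, 37 °C. AC50 by Hill equation; 0% set by DMSO, 100% inhibition by 100 uM tamoxifen.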

[12] = Cell Viability - N2a (AID 540; active = well fitted curve in the direction sought with a large enough effect; an effect the other way counts as inactive or inconclusive; also: potency is read from the fitted curve at half-maximal effect; nearly all actives have a fitted effect of over 45% in size); details: N2a mouse neuroblastoma cell viability; activity change, negative = cytotoxicity: at 92.2 µM (top of the series)
Procedure, shortened: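 Mouse neuroblastoma N2a cells, 1500/well, exposed to compounds 40 h at 37 °C in complete medium. Viability measured as cellular ATP by CellTiter-Glo luminescence; AC50 from Hill fits of concentration-response.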

[13] = Cell Viability - HUV-EC-C (AID 542; active = well fitted curve in the direction sought with a large enough effect; an effect the other way counts as inactive or inconclusive; also: nearly all actives have a fitted effect of over 35% in size; also: potency is read from the fitted curve at half-maximal effect); details: HUV-EC-C endothelial cell viability, qHTS; series mostly up to 92.2 µM
Procedure, shortened: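 HUV-EC-C human vascular endothelial cells, 1000/well, exposed to compound for 40 hr at 37 °C in complete medium. Intracellular ATP was read by CellTiter-Glo luminescence. AC50 came from Hill-equation fits of concentration-response data.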

[14] = Cell Viability - H-4-II-E (AID 543; active = well fitted curve in the direction sought with a large enough effect; an effect the other way counts as inactive or inconclusive; also: potency is read from the fitted curve at half-maximal effect; nearly all actives have a fitted effect of over 35% in size); details: H-4-II-E rat hepatoma viability; series mostly up to 92.2 µM
Procedure, shortened: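 Rat hepatoma H-4-II-E cells, 1500 per well, treated 40 h at 37 °C in complete medium. Cellular ATP read by CellTiter-Glo luminescence; AC50 from Hill fits of concentration-response.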

[15] = Cell Viability - Mesenchymal (AID 546; active = well fitted curve in the direction sought with a large enough effect; an effect the other way counts as inactive or inconclusive;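 also: cells exposed to compound for 40 hours before reading; 0% = DMSO only and -100% = 100 µM tamoxifen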); details: mesenchymal cells viability, qHTS; activity change, negative = cytotoxicity: at 91.7 µM (top of the series)
Procedure, shortened: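 Normal human renal glomerulus-derived kidney mesenchymal cells, 1000 per well in complete medium, were treated with compounds for 40 hr at 37 °C. Viability was read as intracellular ATP by CellTiter-Glo luminescence; AC50 values came from Hill-equation fits of qHTS concentration-response data.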

[16] = Cell Viability - SK-N-SH (AID 435; calls by dose curve; also: potency is read from the fitted curve at half-maximal effect); details: SK-N-SH neuroblastoma cell viability qHTS
Procedure, shortened: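 qHTS cytotoxicity: CellTiter-Glo ATP luminescence after 40 h compound exposure of human neuroblastoma SK-N-SH cells at 37 °C. AC50 derived by Hill-equation fitting, with DMSO as basal and 100 uM tamoxifen as full inhibition.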

[17] = Cell Viability - NIH 3T3 (AID 541; active = well fitted curve in the direction sought with a large enough effect; an effect the other way counts as inactive or inconclusive;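 also: plate controls were DMSO alone for no effect and tamoxifen positive control for full effect; nearly all actives have a fitted effect of over 25% in size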); details: NIH 3T3 cell viability, qHTS; activity change, negative = cytotoxicity: at 92.2 µM (top of the series)
Procedure, shortened: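 Mouse NIH 3T3 fibroblasts, 1000 cells/well, rested 5 hr at 37 °C, then exposed to compound for 40 hr at 37 °C in complete medium. Viability read as intracellular ATP by CellTiter-Glo luminescence; AC50 from Hill-equation fits of concentration-response data.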

CCCCOc1ccc(C(=O)CCN2CCCCC2)cc1
active: Potency [2] 3.16 µM
inactive: activity change, negative = inhibition ([1]; at 17.2 µM (top of the series)) 18.2% and 12.3% | activity, negative = inhibition [3] -25% and -28.6% | Potency [4] > 20.6 µM | Potency [5] > 20.6 µM | outcome [6]

O=C(COc1ccc(Cl)cc1)N1CCN(Cc2ccc3c(c2)OCO3)CC1
inactive: activity change, negative = inhibition ([1]; at 17.2 µM (top of the series)) -14.6% | activity change, negative = inhibition [7] 15.3% | activity, negative = inhibition [3] 1.26% | outcome [6]
active: Potency [2] 5.01 µM

CC(C)N=C(N)/N=C(\N)Nc1ccc(Cl)cc1
inactive: activity change, negative = inhibition ([1]; at 17.2 µM (top of the series)) -0.245% | activity change, negative = inhibition [7] -11% | activity, negative = inhibition [3] -2.15% | Potency [4] > 20.6 µM | Potency [5] > 20.6 µM | outcome [6]

Cc1cc(=O)n(-c2ccccc2)n1C
inactive: activity change, negative = inhibition ([1]; at 17.2 µM (top of the series)) 3.67% | Potency [2] | activity change, negative = inhibition [7] -2.45% | activity, negative = inhibition [3] 10.3% | outcome [6]

Oc1c(Cl)cc(Cl)cc1Sc1cc(Cl)cc(Cl)c1O
inactive: activity change, negative = inhibition ([1]; at 17.2 µM (top of the series)) -12.3% | Potency [8] > 92 µM | Potency [4] > 20.6 µM | outcome [6] | activity change, negative = cytotoxicity [15] -28.4%
active: Potency [9] 47.8 µM | Potency [10] 36.2 µM | Potency [11] 27.9 µM | activity change, negative = inhibition [7] -126% | activity, negative = inhibition [3] -99.1% | Potency [12] 31.6 µM | Potency [13] 20 µM | Potency [14] 31.6 µM

CC1(C)O[C@@H]2C[C@H]3[C@@H]4C[C@H](F)C5=CC(=O)CC[C@]5(C)[C@H]4[C@@H](O)C[C@]3(C)[C@]2(C(=O)CO)O1
active: Potency [4] 0.00217 µM
inactive: activity change, negative = inhibition ([1]; at 17.2 µM (top of the series)) -0.38% | activity change, negative = inhibition [7] 16.2% | activity, negative = inhibition [3] -6.53%

COc1c(C)c2c(c(O)c1C/C=C(\C)CCC(=O)O)C(=O)OC2
active: Potency [2] 31.6 µM
inactive: activity change, negative = inhibition ([1]; at 17.2 µM (top of the series)) 6.58% | activity change, negative = inhibition [7] -1.42% | activity, negative = inhibition [3] 8.02% | outcome [6]

C[C@H]1C[C@H]2[C@@H]3CCC4=CC(=O)C=C[C@]4(C)[C@@]3(Cl)[C@@H](O)C[C@]2(C)[C@@]1(O)C(=O)CO
inactive: activity change, negative = inhibition ([1]; at 17.2 µM (top of the series)) -9.37% | activity change, negative = inhibition [7] -6.95% | activity, negative = inhibition [3] -1.29%

CC(=O)N(O)CCCCCNC(=O)CCC(=O)N(O)CCCCCNC(=O)CCC(=O)N(O)CCCCCN
inactive: activity change, negative = inhibition ([1]; at 17.2 µM (top of the series)) -6.04% | Potency [2] | activity, negative = inhibition [3] 10.3% | Potency [4] > 20.6 µM | Potency [5] > 20.6 µM | outcome [6]

CCCCCCCCCCCCCCCC[N+](C)(C)CCN(Cc1ccc(OC)cc1)c1ncccn1
inactive: activity change, negative = inhibition ([1]; at 17.2 µM (top of the series)) 21.6% | activity change, negative = inhibition [7] 8.86% | activity, negative = inhibition [3] 11.5% | Potency [4] > 20.6 µM | Potency [5] > 20.6 µM | outcome [6]

CC(CCc1ccccc1)NCC(O)c1ccc(O)c(C(N)=O)c1 (stereo not drawn)
inactive: activity change, negative = inhibition ([1]; at 17.2 µM (top of the series)) 5.69% | activity change, negative = inhibition [7] 9.12% | activity, negative = inhibition [3] 9.7% | Potency [4] > 20.6 µM

CC(=O)O[C@]1(C(C)=O)CC[C@H]2[C@@H]3C[C@H](C)C4=CC(=O)CC[C@]4(C)[C@H]3CC[C@@]21C
active: activity change, negative = cytotoxicity [17] -134% | Potency [14] 50.1 µM
inactive: activity change, negative = inhibition ([1]; at 17.2 µM (top of the series)) 15.9% | Potency [8] > 92 µM | Potency [11] > 92 µM | Potency [16] > 92 µM | activity change, negative = inhibition [7] 6.28% | activity, negative = inhibition [3] 11.1% | outcome [6] | Potency [13] | activity change, negative = cytotoxicity [15] -6.64%

CC(=O)OCC(=O)[C@@]1(O)[C@H](C)C[C@H]2[C@@H]3CCC4=CC(=O)C=C[C@]4(C)[C@@]3(F)[C@@H](O)C[C@@]21C
inactive: activity change, negative = inhibition ([1]; at 17.2 µM (top of the series)) -10.4% | activity change, negative = inhibition [7] 29.8% | activity, negative = inhibition [3] -9.24%

C[C@]12CC[C@H]3[C@@H](CCC4=CC(=O)CC[C@@]43C)[C@@H]1CC[C@@H]2C(=O)CO
active: Potency [4] 0.0356 µM
inactive: activity change, negative = inhibition ([1]; at 17.2 µM (top of the series)) 12.4% | activity change, negative = inhibition [7] -13.6% | activity, negative = inhibition [3] 1.53%

COc1cc(NS(C)(=O)=O)ccc1Nc1c2ccccc2nc2ccccc12
active: Potency [2] 7.94 µM
inactive: activity change, negative = inhibition ([1]; at 38 µM (top of the series)) -9.96% | Potency [4] > 46 µM | Potency [5] > 46 µM

C[C@H](CCC(=O)O)[C@H]1CC[C@H]2[C@@H]3C(=O)C[C@@H]4CC(=O)CC[C@]4(C)[C@H]3CC(=O)[C@]12C
inactive: activity change, negative = inhibition ([1]; at 17.2 µM (top of the series)) 8.36% | activity change, negative = inhibition [7] 13.3% | activity, negative = inhibition [3] 1.08% | Potency [4] > 20.6 µM

CC(=O)OCC(=O)[C@@]1(O)CC[C@H]2[C@@H]3CCC4=CC(=O)C=C[C@]4(C)[C@H]3[C@@H](O)C[C@@]21C
inactive: activity change, negative = inhibition ([1]; at 17.2 µM (top of the series)) 11.9% | activity change, negative = inhibition [7] -6.54% | activity, negative = inhibition [3] -3.24%

O=C(OCCOCCO)c1ccccc1Nc1cccc(C(F)(F)F)c1
inactive: activity change, negative = inhibition ([1]; at 17.2 µM (top of the series)) -27.7% | activity change, negative = inhibition [7] -18% | activity, negative = inhibition [3] -10.5% | Potency [4] > 20.6 µM | Potency [5] > 20.6 µM | outcome [6]

NCCCC[C@H](N[C@@H](CCc1ccccc1)C(=O)O)C(=O)N1CCC[C@H]1C(=O)O
inactive: activity change, negative = inhibition ([1]; at 17.2 µM (top of the series)) 3.25% | activity change, negative = inhibition [7] -2.99% | activity, negative = inhibition [3] 4.58% | Potency [4] > 20.6 µM | Potency [5] > 20.6 µM | outcome [6]

CCN(CCCCOC(=O)c1ccc(OC)c(OC)c1)C(C)Cc1ccc(OC)cc1 (stereo not drawn)
active: activity change, negative = inhibition [7] -93.3%
inactive: activity change, negative = inhibition ([1]; at 17.2 µM (top of the series)) -6.87% | activity, negative = inhibition [3] 1.95% | Potency [4] > 20.6 µM
